# Reference: PubChem BioAssay (NCI)
# This is part of a sample that, as a whole, favours compounds with a hit. Of some 83,000 tested, about 20% had one in any assay.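 Values shown are percent growth following 48 h exposure of cells in 96-well plates to a single concentration of compound; below 10 was considered active.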 Values without a mark were called inactive. The source made the active and inactive calls.
# System: SK-MEL-28 melanoma
# Test: NCI-60 one-dose screen, 48 h (100 = growth as untreated, 0 = no growth, -100 = all killed)
# Settings: 10 µM
row,Compound,growth
1,CCN1CCN(c2ccc(NC(=O)Nc3ccc(-c4cc(C(=O)NC(C)C)c5ncccc5n4)cc3)cc2C(F)(F)F)CC1,-98.9% (active)
2,C=C[C@H]1[C@H](O[C@@H]2OC(CO)[C@@H](O)[C@H](O)C2OC(=O)c2c(O)cc(O)cc2-c2cccc(O)c2)OC=C2C(=O)OCC[C@H]21 (some centres undefined),102%
3,COc1ccc(C(C)=C(c2ccc(OCCCN(C)C)cc2)c2ccc(OCCCN(C)C)cc2)cc1,-97.9% (active)
4,CC1(C)CC[C@]23CC[C@]4(C)[C@H](CC[C@@H]5[C@@]6(C)CC[C@H](N)C(C)(C)[C@@H]6CC[C@]54C)[C@H]2[C@H]1OC3=O,-100% (active)
5,CCN1CCN(c2ccc(NC(=O)Nc3ccc(-c4cc(C(=O)NC)c5ncccc5n4)cc3)cc2C(F)(F)F)CC1,-100% (active)
6,COc1ccc2[nH]c(O)c(N=NC(=O)c3cc(-c4ccc(C)cc4)nc4ccccc34)c2c1,97.5%
7,O=C(Cn1cc(CSc2nnc3oc4ccccc4n23)nn1)Nc1ccc(Br)cc1,89.7%
8,CN1CCN(c2ccc(Nc3nc(N4CCN(S(=O)(=O)c5ccc(F)cc5)CC4)c4sccc4n3)cc2)CC1,-95.4% (active)
9,COc1ccccc1NCc1ccc(CO)n1-c1ccc(C)cc1,106%
10,CC(=C(c1ccc(OCCCN(C)C)cc1)c1ccc(OCCCN(C)C)cc1)c1ccccc1,-99.3% (active)
11,CN1CCN(c2ccc(Nc3nc(NCCCNC(=O)c4ccccc4)c4sccc4n3)cc2)CC1,73.3%
12,CCCCCc1ccc(S(=O)(=O)N(C(C)=O)c2cc(-c3csc(N(C)C(C)=O)n3)ccc2N2CCN(C)CC2)cc1,-94.3% (active)
13,C=C1CC[C@H](C(=C)C)[C@H]2C=C(C)C(=O)C3=C(C(=O)[C@@](C)(O)C3)[C@H]12,-89.2% (active)
14,CC(=O)Nc1nc(-c2ccc(N3CCN(C)CC3)c(NS(=O)(=O)c3cccc4c(N(C)C)cccc34)c2)cs1,-80.1% (active)
15,CNC(=O)c1cccc(N2CCc3c2ccc(NC(=O)Nc2ccc(N4CCN(C)CC4)c(C(F)(F)F)c2)c3F)c1,-93.5% (active)
16,CN1CCN(c2ccc(Nc3nc(N4CCN(S(=O)(=O)c5ccc(Cl)cc5)CC4)c4sccc4n3)cc2)CC1,-98.6% (active)
17,CC1(C)CC[C@]2(C(=O)NCCCNCCCCNCCCN)CC[C@]3(C)C(=CC[C@@H]4[C@@]5(C)Cc6c([nH]c7ccccc67)C(C)(C)[C@@H]5CC[C@]43C)[C@H]2C1,102%
18,C=CC(=O)Nc1nc(-c2cccc(NS(=O)(=O)c3cccc4c(N(C)C)cccc34)c2)cs1,-93.6% (active)
19,COC1CC(Cn2cc(COc3ccc4ccc(=O)oc4c3)nn2)C(OCc2ccccc2)C(OCc2ccccc2)C1OCc1ccccc1 (centres undefined),105%
